# Screening data (PubChem)
# Shown are actives, neighbours in structure and some others; about 4.4% of the full set was active somewhere.
# PfHsp90 set2 – growth inhibition of PfHsp90-expressing yeast, primary screen, antimalarial PfHsp90 inhibitor project, S. cerevisiae, BacTiter-Glo luminescence, single point, set 2; BacTiter-Glo ATP, 48 h; yeast lacking PDR1 and PDR3 efflux regulators; inhibition, % at 9.4 µM; actives 0.32% (n = 310,000); AID 504621, 2011;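 active = every replicate shows inhibition above about 80%, whatever the replicate mean, limit read from the data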;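 also: 0% = DMSO neutral controls and 100% = 20 µM radicicol positive controls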
# tim23-1 inh – growth inhibitors of tim23-1 mutant yeast, primary screen, luminescence, uHTS. S. cerevisiae tim23-1 growth, BacTiter-Glo luminescence, 24 h. actives 1.3% (n = 330,000). inhibition, % at 20 µM;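 active = growth inhibition of the mutant yeast at or above 50%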;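 also: temperature-sensitive mutant grown at 25 °C; plate controls were DMSO-treated mutant yeast for no effect and medium wells lacking yeast for full effect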
# tim10-1 inh – growth inhibitors of tim10-1 mutant yeast, primary screen, luminescence, uHTS | S. cerevisiae tim10-1 ts strain growth, BacTiter-Glo, 24 h | inhibition, % at 20 µM | actives 2.2% (n = 330,000);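 active = inhibition of at least 40%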;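 also: mutant grown at 25 °C; 0% = DMSO wells with yeast and 100% = wells holding no yeast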
# Mot1-301 SUMO – yeast Mot1-301 growth rescue at high temperature, primary screen, SUMOylation pathway inhibitor project, S. cerevisiae, ATP luminescence, 38.5C; actives 1% (n = 320,000); S. cerevisiae Mot1-301 growth rescue; percent above DMSO median, 100 means doubled; growth rescue, % at 18.8 µM;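 active = every valid replicate shows activation above 250% relative to neutral control wells; inactive = the rest, any valid replicate at or below 250%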;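 also: OY570 slx delta 5 strain wells were the positive control but not used for scaling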
# TIM10 inh – growth inhibitors of isogenic TIM10 control yeast, primary screen, counter-screen for tim10-1 yeast inhibitor project, luminescence, uHTS; S. cerevisiae TIM10 strain growth, BacTiter-Glo luminescence, 24 h; inhibition, % at 10 µM; actives 1.4% (n = 330,000); AID 463195, 2010;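 active = inhibition of 40% or more at the single tested concentration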;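 also: wild-type TIM10 isogenic control strain grown at permissive 25 °C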
# Yeast Mot1 SUMO – growth restoration of Mot1-301 yeast on galactose, dose response, SUMO pathway inhibitor project, whole organism, S. cerevisiae, ATP luminescence, cherry-picked samples; shares compounds with Mot1-301 SUMO; S. cerevisiae Mot1-301 galactose growth, 24 h; -100 = growth of slx-deleted rescue strain; growth activity, percent, % at 42 µM; 2,300 tested, under 10 active; AID 493004, 2010;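 active = Signal drops as the depositor expects, and the fitted half-maximal dose is no more than ten times the top valid tested dose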;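 also: more negative values mean stronger growth rescue toward the control strain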
# The depositor's hits bear a star; . = no result shown; + = active, no number.
SMILES,PfHsp90 set2,tim23-1 inh,tim10-1 inh,Mot1-301 SUMO,TIM10 inh,Yeast Mot1 SUMO
CCn1cc(/C=C(\NC(=O)c2ccccc2F)C(=O)NCCN2CCOCC2)c2ccccc21,-28,0,-9,-8,2,.
CCc1ccccc1N(CC(=O)NC(C)C)C(=O)CCC(=O)Nc1nccs1,-12,5,-1,3,3,.
CCNC(=O)C1CC(=O)N(Cc2ccc3c(c2)OCO3)C(=Nc2ccc(F)cc2)S1 (centres undefined),5,-7,5,781*,-2,1
O=C(NC(=S)Nc1ccc(O)cc1)c1cncc(Br)c1,-15,15,15,12,15,.
CCCOc1ccccc1C1NC(=O)NC(C)=C1C(=O)OCCOC (centres undefined),0,20,34,-12,14,.
O=C1CCCC2=C1C(c1ccncc1)c1c(nc(SCc3ccccc3Cl)[nH]c1=O)N2 (centres undefined),-4,3,1,682*,7,0
O=C(NC1CCCCC1)c1n[nH]c2c1CCCCC2,-20,30,3,364*,4,-2
CN(C)S(=O)(=O)c1cccc(NC(=O)C(c2ccccc2)c2ccccc2)c1,-26,-2,0,404*,7,0
Cc1ccnc(NC(c2ccccc2)c2ccc3cccnc3c2O)c1 (centres undefined),-32,.,.,.,.,.
CCCN1CCN(C(=O)Cn2nc(C)n3c(cc4c(OC)cccc43)c2=O)CC1,-13,.,.,.,.,.
CC1(C)OC2OC(C3COC(=O)O3)C(OC(=O)c3ccccc3)C2O1 (centres undefined),8,.,.,.,.,.
Cc1ccc(NS(=O)(=O)c2cccc(C(=O)Nc3c(C)n(C)n(-c4ccccc4)c3=O)c2)cc1,.,11,-4,94,-1,.
CCOC(=O)c1nc(Nc2ccccc2CC)c2ccccc2n1,8,25,26,996*,-18,0
CC(OC(=O)CCc1ccccc1)C(=O)Nc1ccc(Cl)cn1 (centres undefined),17,21,9,-4,8,.
O=C(CCC(=O)c1cccs1)Nc1ncccc1O,.,9,4,13,12,.
CCc1cc(C(=O)N2CCN(C(=O)c3ccco3)CC2)sc1C,4,26,7,-17,11,.
CN1C2C(Br)CCCCN2c2ccc(F)cc2S1(=O)=O (centres undefined),7,15,16,-10,-1,.
CSc1ncccc1C(=O)NC1CCCc2c1cnn2-c1ccc(C)c(C)c1 (centres undefined),-4,-6,-5,458*,9,1
CN(C1CCCCC1)C(CNS(=O)(=O)c1ccc(Cl)cc1)c1ccccc1 (centres undefined),-9,32,8,-2,20,.
Cc1nc(NC(=O)COC(=O)CCc2ccccc2)c(Cl)cc1Cl,.,13,3,-5,-1,.
COc1cccc(-c2nn(-c3ccccc3)cc2/C=C(/NC(=O)c2ccccc2)C(=O)O)c1,-9,5,-7,915*,-1,0
Nc1nc(CSc2nnnn2-c2ccc(Cl)cc2)nc(N2CCOCC2)n1,1,-7,-11,376*,-11,0
C=CCN(c1nc(C)c(Br)c(OC)n1)S(=O)(=O)c1ccc(C)cc1,-39,12,-18,-9,11,.
c1ccc(-c2noc(CN3CCN(c4ccccc4)CC3)n2)cc1,8,23,5,-19,0,.
O=C(CC(c1ccccc1)c1ccccc1O)NCCN1CCOCC1 (centres undefined),-4,-3,7,428*,-6,1
SMILES,PfHsp90 set2,tim23-1 inh,tim10-1 inh,Mot1-301 SUMO,TIM10 inh,Yeast Mot1 SUMO
COc1ccc(CN(C)S(=O)(=O)c2nnc(NC(=O)c3ccc(C)cc3)s2)cc1OC,-11,11,1,466*,1,0
COc1ccccc1C(=O)Nc1ccc2c(c1)OCCO2,-4,13,12,-3,10,.
COc1cc([N+](=O)[O-])cc(/C=N/NC(=O)c2cc(C)nc3ccccc23)c1O,-20,-11,18,758*,19,1
CC1CCN(CCCCOc2cccc(C(C)C)c2)CC1,4,2,-17,408*,-27,-1
Cc1ccc([C@@H]2CC=C(C(=O)O)[C@H](c3ccc(F)cc3)N2S(=O)(=O)c2ccccc2C)cc1,7,27,29,190,15,.
O=c1c2ccccc2ncn1-c1ccc(Cl)cc1Cl,.,12,-6,747*,-14,1
O=C(Cc1cccs1)Nc1cccc(-c2nnc(-c3ccco3)o2)c1,-6,-4,12,522*,21,-1
O=C(COC(=O)C1COc2ccccc2O1)NC1CCS(=O)(=O)C1 (centres undefined),-9,6,0,473*,-7,0
O=C(c1cccnc1)N1CCCC(Nc2ccc(F)cc2)C1 (centres undefined),-19,-7,-10,595*,-5,0
O=C(CCSc1ccccc1)NNC(=O)c1ccccc1F,.,-13,-1,517*,4,0
COc1ccc(CN(CC(=O)NCC2CCCO2)C(=O)CCC(=O)Nc2cc(C)on2)cc1 (centres undefined),-4,0,5,392*,-2,1
Cc1cc(-c2ccccc2)n(-c2ccc(C(=O)NC(C)C)cc2)n1,.,14,20,645*,22,0
Cc1nn(C)c(C)c1/C=N/NC(=O)C(C)(C)Oc1ccc(Cl)cc1,16,5,9,591*,-8,1
Cc1cc2nc(-c3cc(N4CCOCC4)ccc3[N+](=O)[O-])ccn2n1,.,5,1,27,-8,.
Cc1ccc(N/N=C2/CCCNC2=O)cc1,8,2,9,528*,15,0
COc1ccc(C2=NN(C(=S)Nc3ccccc3)C(c3ccccc3)C2)cc1 (centres undefined),-19,28,37,+,37,-1
O=C(Nc1cc(C(F)(F)F)cc(C(F)(F)F)c1)Nc1cnn(-c2ccc([N+](=O)[O-])cc2)c1C(F)(F)F,15,9,10,4,23,.
O=C(COc1ccccc1Br)Nc1ccc(S(=O)(=O)N2CCCC2)cc1,-27,24,37,26,34,.
Nc1cc[n+](CC(=O)Nc2ccccc2)cc1,-31,10,16,799*,-4,1
